Laboratory results as given in the supplement of paper PMC7156485.
± gives the standard deviation of the averaged measurements.

Each compound was assayed on HCC1569 (assay: cell number relative to DMSO (% of DMSO); higher = more cells (less growth inhibition / toxicity)). Settings: concentration: 10 µM; 24 h.
Outline: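 H1.0 nuclear intensity or cell number is expressed as percent of the plate control, with the median of replicates taken. HCC1569 and TDF cells were treated with compounds at 10 µM for 24 h at 37 °C, in triplicate, then fixed and immunostained for H1.0 with DAPI as a nuclear stain. HCC1569 values were smoothed to correct for positional effects.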
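Also: TDF denotes transformed human dermal fibroblasts of mesenchymal origin.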

Compound	cell number
CCN1CC2(COC)CCC(O)C34C5CC6C(OC)CC(O)(C(CC23)C14)C5C6OC(C)=O (configuration not stated) [Condelphine]	101
COc1cc2c(c(OC)c1OC)-c1ccc(SC)c(=O)cc1C(NC(C)=O)CC2 (configuration not stated) [Thiocolchicine]	59.6
Br.CN1C2CC(OC(=O)C(CO)c3ccccc3)CC1C1OC12 (single isomer, unassigned; (-)) [(-)-Scopolamine hydrobromide]	100
C[N+](C)(C)CC(=O)O.[Cl-] [Betaine hydrochloride]	104
COc1cc2c(c(OC)c1OC)-c1ccc(OC)c(=O)cc1C(NC(C)=O)CC2 (configuration not stated) [Colchicine]	57.57 ± 0.52
Cl.c1ccc(C2CC2)c(OCC2=NCCN2)c1 [Cirazoline hydrochloride]	102
Cl.O=C1CCC2(O)C3Cc4ccc(O)c5c4C2(CCN3CC2CC2)C1O5 (configuration not stated) [Naltrexone.HCl]	101
CCC(C)CC(C)N (configuration not stated) [1,3-dimethylpentylamine]	103
CN1C2CCC1CC(OC(=O)C(CO)c1ccccc1)C2.CN1C2CCC1CC(OC(=O)C(CO)c1ccccc1)C2.O.O=S(=O)(O)O (configuration not stated) [Atropine sulfate]	102
CCN(CCCl)Cc1ccccc1Br.Cl [DSP-4 hydrochloride]	98.7
COc1cc(C2c3cc4c(cc3C(O)C3COC(=O)C23)OCO4)cc(OC)c1O (configuration not stated) [4'-Demethylpipodophyllotoxin]	59.6
CCCCCCCCCCCCCCCCOCC(COP(=O)([O-])OCC[N+](C)(C)C)OC(C)=O (configuration not stated)	96
C=CCN1CCC23c4c5ccc(O)c4OC2C(=NN=C2CCC4(O)C6Cc7ccc(O)c8c7C4(CCN6CC=C)C2O8)CCC3(O)C1C5.Cl.Cl (configuration not stated) [Naloxonazine dihydrochloride]	77.5
CC1OC(=O)C2CC3CCCCC3C(C=CC3CCCC(C)N3C)C12 (single isomer, unassigned; (+)) [(+)-Himbacine]	102
CCCN1CCCC2Cc3[nH]ncc3CC21.Cl (single isomer, unassigned; (-)) [(-)-Quinpirole hydrochloride]	99.3
CC1=CC(=O)c2c(O)cccc2C1=O [Plumbagin]	39

Compound	cell number
COC(=O)C1(O)CC2OC1(C)n1c3ccccc3c3c4c(c5c6ccccc6n2c5c31)C(=O)NC4 (configuration not stated) [K-252a, Nocardiopsis sp.]	33.7
NC(Cn1ccc(=O)[nH]c1=O)C(=O)O (stereo not drawn) [S(-)-Willardiine]	104
NCCN(CCN)N(O)N=O [1,1-bis(2-aminoethyl)-2-hydroxy-3-oxotriazane]	99.5
NCCCNCCSP(=O)(O)O [Amifostine]	102.2 ± 1
BrC1C(Br)C(Br)C(Br)C(Br)C1Br (configuration not stated)	101
O=C1CCCN1CC#CCN1CCCC1 [Oxotremorine]	101
Cl.Clc1cc(I)cc(Cl)c1NC1=NCCN1 [p-Iodoclonidine hydrochloride]	102
CCCN1CCCC2Cc3nc(N)ncc3CC21.Cl.Cl (configuration not stated) [Quinelorane dihydrochloride]	99.7
COC(=O)CC(O)(CCC(C)(C)O)C(=O)OC1C(OC)=CC23CCCN2CCc2cc4c(cc2C13)OCO4 (configuration not stated) [Harringtonine]	56.5
CC(=O)C1CCC2C3CCC4CC(O)CCC4(C)C3C(=O)CC12C (stereo not drawn) [5alpha-Pregnan-3alpha-ol-11,20-dione]	107
COc1ccc2c(c1OC)C(=O)OC2C1c2cc3c(cc2CCN1C)OCO3 (single isomer, unassigned; (+)) [(+)-Hydrastine]	98.7
CC12CCC3C(CCC4=C(O)C(=O)CCC43C)C1CCC2=O (configuration not stated) [4-Androsten-4-ol-3,17-dione]	102
COc1ccc2c(c[n+](C)c3c4cc5c(cc4ccc23)OCO5)c1OC.[Cl-] [Chelerythrine chloride]	55.4
CCN1CC2(C)CCC(OC)C34C5CC6CCC(O)(C5C(=O)O6)C(C(O)C23)C14 (configuration not stated) [Heteratisine]	103
COC1=CC(=O)OC(CCc2ccc3c(c2)OCO3)C1 (configuration not stated) [Dihydromethysticin]	96.6
Clc1ccc(C(c2ccc(Cl)cc2)n2cc[n+](CC(OCc3ccc(Cl)cc3Cl)c3ccc(Cl)cc3Cl)c2)cc1.[Cl-] (configuration not stated) [Calmidazolium chloride]	17.8
